These results are taken from PubChem BioAssay (Tox21).

The structures appear in SMILES notation. Unmarked numbers belong to inactive results. Calls of active or inactive are those of the source. The call rests on the fitted dose curve.
On the % scale 0 is the no-effect control and ±100 the full control effect.

Sequence of Thyrotropin-releasing hormone receptor (Homo sapiens) (P34981 whole entry, looked up): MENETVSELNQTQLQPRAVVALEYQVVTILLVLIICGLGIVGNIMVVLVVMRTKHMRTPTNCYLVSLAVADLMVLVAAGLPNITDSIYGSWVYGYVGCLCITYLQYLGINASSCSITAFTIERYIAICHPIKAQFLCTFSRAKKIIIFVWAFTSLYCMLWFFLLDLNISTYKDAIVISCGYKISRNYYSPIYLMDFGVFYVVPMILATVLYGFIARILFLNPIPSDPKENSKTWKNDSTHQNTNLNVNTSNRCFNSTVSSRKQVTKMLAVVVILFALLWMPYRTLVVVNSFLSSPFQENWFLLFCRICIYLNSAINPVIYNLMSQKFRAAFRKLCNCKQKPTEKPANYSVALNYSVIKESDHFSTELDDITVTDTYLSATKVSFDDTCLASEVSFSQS

This test addresses Thyrotropin-releasing hormone receptor (Homo sapiens) (UniProt P34981). Kind of test: qHTS assay to identify small molecule agonists of the thyrotropin-releasing hormone receptor (TRHR) signaling pathway (AID 1346891).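 Further: HEK293 cells expressing TRHR with calcium dye readout.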 Particulars: TRHR-HEK293 calcium fluorescence, agonist mode; series mostly up to 57.6 µM. The source says:
National Center for Advancing Translational Sciences [NCATS] NIH Chemical Genomics Center [NCGC] U.S. Environmental Protection Agency [EPA] National Institutes of Environmental Health Sciences [NIEHS] National Toxicology Program [NTP] Assay overview: Thyrotropin-releasing hormone (TRH) receptor (TRHR) is a G-protein-coupled receptor which binds the tripeptide thyrotropin releasing hormone. TRHR is found in the brain and, when bound by TRH, acts (through phospholipase C) to increase intracellular inositol trisphosphate. It plays a crucial role in the anterior pituitary where it controls the synthesis and secretion of thyroid stimulating hormone and prolactin. The TRHR-Hek293 assay is a cell-based assay, and it has the potential to screen G protein-coupled receptors. A compound/drug can either activate (agonist) or suppress (antagonist) GPCRs that can be monitored by levels of intracellular calcium. Using this assay, the Tox21 10K compound library was screened to identify potential TRHR agonists.
Assay Protocol Summary: The TRHR-Hek293 cells were dispensed at 1500cells/4uL/well in 1536-well black-clear bottom plates using a Multidrop dispenser. After the assay plates were incubated at a 37 C/5% CO2 incubator for 18 hours, 4 uL of Dye-Loading Solution was added to each well. The plates were incubated at 37 C for 2 hours. For agonist mode, 23 nL of compounds dissolved in DMSO, positive controls or DMSO only was transferred to the assay plate by a pin tool. The fluorescence intensity in the plates was measured using FDSS 7000EX kinetic plate reader for 3 min at 1 sec intervals. Each test compound was measured at 15 concentrations and in triplicates.
On the technique in general: In qHTS, concentration-response curves come from the screen itself.
With `CNc1ncnc2nc[nH]c12`, the result was inactive.
The same measure, in the same setting: the value for `CCN(CC)S(=O)(=O)c1ccc(C(=O)O)cc1` was “inactive”; that for `CCC(C)(C)C1CCC(OC)CC1` (stereo not given) was “inactive”.
The same measure, in the same setting: the value for `CO` was “inactive”; that for `O=C1C(CCS(=O)c2ccccc2)C(=O)N(c2ccccc2)N1c1ccccc1` (stereo not given) was “inactive”.
Regarding `CCCc1ccc(N)cc1`, the outcome was inactive.
Still for that read-out and setting: the value for `CC1CCN(CCCC(=O)c2ccc(F)cc2)CC1` was “inactive”.
In the case of `C=C(C)C(=O)OCCCCCCCCCCCCCCCCCC`, the activation was -0.148% [at 11.8 µM].
For the molecule `CCCCCCOC(=O)c1ccccc1O`, the result was inactive.
Same read-out and setting: the result for `Cc1ncc(CSSCc2cnc(C)c(O)c2CO)c(CO)c1O` reads “inactive”; that for `CC(=O)NC(Cc1ccccc1)C(=O)O` (stereo not given), “inactive”.
Regarding `[O-][N+](=Nc1ccccc1)c1ccccc1`, the result was inactive.
Still for that read-out and setting: the value for `NC(=O)c1ncn([C@@H]2O[C@H](CO)[C@@H](O)[C@H]2O)c1O` was “inactive”; that for `CC(C)c1cccc(O)c1` was “inactive”.
As to `CC(C)CCOC(=O)CC(C)C`, the result was inactive.
The same measure, in the same setting: the result for `CCCCCCCCCCCCCCC` reads “inactive”.
Still for that read-out and setting: the result for `Oc1ccc2c(c1)OC[C@@H](N1CCC(O)(c3ccc(F)cc3)CC1)[C@H]2O` reads “inactive”; that for `CC(C)c1cccc(C(C)C)c1N`, “inactive”; that for `COC(=O)CCCCCCCCC(=O)OC`, “inactive”.
Same read-out and setting: the value for `CNC(=O)c1c(I)c(NC(=O)CCCCC(=O)Nc2c(I)c(C(=O)O)c(I)c(C(=O)NC)c2I)c(I)c(C(=O)O)c1I` was “inactive”.
For the molecule `CC(C)[N+](C)(C)CC(O)COc1cccc2ccccc12` (stereo not given), the result was inactive.
Still for that read-out and setting: the value for `C#CC(O)C(CC)CCCC` (stereo not given) was “inactive”.
Same read-out and setting: the result for `CCCCCCC(CCCCCCCCCCC(=O)OCC(COC(C)=O)OC(C)=O)OC(C)=O` (stereo not given) reads “inactive”.
In the case of `CCN(CC)C(=O)c1ccc(O)c(OC)c1`, the result was inactive.
Regarding `CC(C=O)Cc1ccc(C(C)C)cc1` (stereo not given), the outcome was inactive.
Regarding `CCCCCCCCCCCCI`, the result was inactive.
Still for that read-out and setting: the result for `OC1OC[C@@H](O)[C@H](O)[C@H]1O` (stereo not given in full) reads “inactive”.
Same read-out and setting: the result for `CC(C)c1ccc2oc3nc(N)c(C(=O)O)cc3c(=O)c2c1` reads “inactive”; that for `C[C@H]1O[C@@H](n2cc(F)c(=O)[nH]c2=O)[C@H](O)[C@@H]1O`, “inactive”; that for `CC(C)(C)C(=O)/C=C/c1ccc(Cl)cc1`, “inactive”.
On the same count and under the same terms, the result for `CCCCCCCCCCCCCCCCCC(=O)OCCCCCCCCCCCCCC(C)C` reads “inactive”; that for `C=C[Si](OC)(OC)OC`, “inactive”.
For `CCCC(=O)O[C@]1(C(=O)CCl)[C@@H](C)C[C@H]2[C@@H]3CCC4=CC(=O)C=C[C@]4(C)[C@@]3(F)C(=O)C[C@@]21C`, the outcome was inactive.
On the same count and under the same terms, the result for `CN(C)C(=O)C(CCN1CCC(O)(c2ccc(Cl)cc2)CC1)(c1ccccc1)c1ccccc1` reads “inactive”; that for `CCN1CCCC1CNC(=O)c1cc(S(N)(=O)=O)ccc1OC` (stereo not given), “inactive”; that for `C=CC(=O)N1CCOCC1`, “inactive”.
Same read-out and setting: the result for `C=CCn1c(=O)n([C@@H]2O[C@H](CO)[C@@H](O)[C@H]2O)c2nc(N)[nH]c(=O)c21` reads “inactive”.
Same read-out and setting: the value for `CO[Si](CCCNCCC[Si](OC)(OC)OC)(OC)OC` was “inactive”.
In the case of `O=C(O)CCNC(=O)c1ccc(N=Nc2ccc(O)c(C(=O)O)c2)cc1`, the result was inactive.
On the same count and under the same terms, the result for `NC(=O)CCCCC1CCSS1` (stereo not given) reads “inactive”.
